Here are results for eleven compounds from PubChem BioAssay (NCATS).

SMILES strings stand for the structures. Records with an inconclusive call do not appear. Where a call stands in place of a potency, no number is given. Calls of active or inactive are those of the source. The call rests on the fitted dose curve; in most records, active means well fitted cell-killing curve with a large enough effect; inconclusive means small, poorly fitted or top-dose-only effect; inactive means flat fitted curve, though single readings scatter.

This test can be described thus: qHTS assay to identify small molecule inhibitors of chordoma cells - UCH-2 (AID 1259356). To be noted: UCH-2 chordoma viability, CellTiter-Glo ATP luminescence, 48 h; series mostly up to 46.1 µM. Background: Quantitative high-throughput screening tests each substance at several concentrations.
On to `OCC1(CO)COC(C(Cl)(Cl)Cl)OC1`, for which the Potency entry was “inactive”.
The entry for `CC1(C)[C@H]2CC[C@]1(C)[C@H](O)C2` is “inactive”; for `CCCCCCCCCCCCCCCCCCOCC(COP(=O)([O-])OCC[N+](C)(C)C)OC` (stereo unspecified) it is “inactive”; for `CC[C@@H]1/C=C(\C)C[C@H](C)C[C@H](OC)[C@H]2O[C@@](O)(C(=O)C(=O)N3CCCC[C@H]3C(=O)O[C@H](/C(C)=C/[C@@H]3CC[C@@H](Cl)[C@H](OC)C3)[C@H](C)[C@@H](O)CC1=O)[C@H](C)C[C@@H]2OC` it is “inactive”.
The entry for `S=C=Nc1ccc(N=C=S)cc1` is “inactive”; for `CC(C)Cc1ccc([C@@H](C)C(=O)NS(C)(=O)=O)cc1` it is “inactive”; for `COc1cc(C)c(/C=C/C(C)=C/C=C/C(C)=C/C(=O)O)c(C)c1C` it is “inactive”.
The entry for `O=C1c2ccccc2CN2C(=O)c3ccccc3CN12` is “inactive”; for `CCCCC/C=C\CCC(=O)N[C@H]1[C@H](Oc2c3cc4cc2Oc2ccc(cc2Cl)[C@@H](O[C@@H]2O[C@H](CO)[C@@H](O)[C@H](O)[C@H]2NC(C)=O)[C@@H]2NC(=O)[C@H](NC(=O)[C@@H]4NC(=O)[C@H]4NC(=O)[C@@H](Cc5ccc(c(Cl)c5)O3)NC(=O)[C@H](N)c3ccc(O)c(c3)Oc3cc(O)cc4c3)c3ccc(O)c(c3)-c3c(O[C@H]4O[C@H](CO)[C@@H](O)[C@H](O)[C@@H]4O)cc(O)cc3[C@@H](C(=O)O)NC2=O)O[C@H](CO)[C@@H](O)[C@@H]1O` it is “inactive”; for `Cc1ccccn1` it is “inactive”.
As for `CO/N=C(\C(=O)N[C@@H]1C(=O)N2C(C(=O)O)=C(CSc3nc(C)c(CC(=O)O)s3)CS[C@H]12)c1csc(N)n1`, the Potency entry is “inactive”.
